High-throughput results: PubChem, National Center for Advancing Translational Sciences (NCATS)
Rows were chosen to be rich in hits. Some 19% of all compounds tested hit in one or more screens of this group.
DT40 TDP1 CPT: DT40-hTDP1 cell growth loss with CPT. chicken DT40 Tdp1-/-;hTDP1 cells + 20 nM CPT, ATP luminescence, 48 h. Potency, µM (top dose mostly 46.2 µM), for the others: at the highest dose activity change, negative = growth inhibition, actives largely listed as inhibitors. actives 12% (n = 420,000). AID 686979; note: nearly all actives have a fitted effect of over 55% in size
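Chicken DT40 Tdp1-/- cells complemented with human TDP1, 400 cells/well, exposed to compounds plus 20 nM camptothecin for at least 48 h at 37 C; viability read as ATP content by CellTiter-Glo luminescence.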
Gal4-VP16 FLuc: inhibits Gal4-VP16 luciferase reporter, ROR gamma counter-screen; Potency, µM (titrated, usually from 53.6 µM), without a hit: at the top dose activity, negative = inhibition, hits mostly inhibitors; actives 3.5% (n = 310,000); Drosophila S2 Gal4-VP16 UAS-luciferase, luminescence, 20 h;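 note: Gal4-VP16 expression switched on by copper sulfate through the metallothionein promoter; nearly all actives have a fitted effect of over 50% in size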
DT40 TDP1 no CPT: qHTS for Inhibitors of human tyrosyl-DNA phosphodiesterase 1 (TDP1): qHTS in cells in absence of CPT | DT40 Tdp1-/- hTDP1 cells, no CPT, ATP luminescence, 48 h | Potency, µM (top dose mostly 46.2 µM), for the others: top-dose activity change, negative = growth inhibition, actives largely listed as inhibitors | actives 15% (n = 420,000); note: nearly all actives have a fitted effect of over 55% in size
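A cellular qHTS used chicken DT40 cells lacking endogenous Tdp1 but carrying stably transfected human TDP1. Compounds were applied without camptothecin, and cell growth kinetics were judged by ATP-dependent luminescence after ≥48 hr.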
TDP1 block: inhibitors of human tyrosyl-DNA phosphodiesterase TDP1; Q9NUW8; recombinant TDP1, AlphaScreen DNA substrate cleavage; Potency, µM (titrated, usually from 130 µM), without a hit: at the highest dose activity change, negative = inhibition, most hits filed as inhibitors; actives 0.28% (n = 350,000); AID 485290; note: nearly all actives have a fitted effect of over 40% in size
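Recombinant E. coli-expressed Tdp1 (1 nM) preincubated with compound 15 min at RT, then 5'-biotin/3'-phosphotyrosine-FITC DNA substrate (15 nM) added for 5 min. AlphaScreen beads (10 ug/ml) added, 10 min RT; tyrosine-FITC cleavage read as signal loss.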
RORg inh: ROR gamma (mouse) transcription inhibition | actives 5.4% (n = 310,000) | Potency, µM (doses to about 53.6 µM), without a hit: at the top dose activity change, negative = inhibition, actives largely listed as inhibitors | Drosophila S2 Gal4-RORgamma UAS-luciferase reporter, 20 h | P51450; note: nearly all actives have a fitted effect of over 60% in size
Target sequence (P51450 whole entry, looked up, the tested form may be a part): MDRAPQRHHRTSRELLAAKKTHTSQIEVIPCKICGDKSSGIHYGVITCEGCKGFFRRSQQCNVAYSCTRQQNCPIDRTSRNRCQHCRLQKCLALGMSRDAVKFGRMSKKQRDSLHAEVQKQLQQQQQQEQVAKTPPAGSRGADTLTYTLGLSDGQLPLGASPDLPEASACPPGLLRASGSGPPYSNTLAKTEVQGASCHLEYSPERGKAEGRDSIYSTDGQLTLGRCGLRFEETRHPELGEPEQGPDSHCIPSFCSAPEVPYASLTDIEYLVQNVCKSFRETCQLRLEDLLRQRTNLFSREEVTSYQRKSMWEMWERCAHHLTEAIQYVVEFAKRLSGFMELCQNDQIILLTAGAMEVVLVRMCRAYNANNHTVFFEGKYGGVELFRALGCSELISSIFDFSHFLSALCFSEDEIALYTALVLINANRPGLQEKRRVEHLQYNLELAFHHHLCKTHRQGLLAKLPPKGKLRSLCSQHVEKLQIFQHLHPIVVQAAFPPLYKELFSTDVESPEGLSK
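In this cell-based reporter format, copper sulfate (700 uM final) drives Gal4–ROR gamma fusion expression from a metallothionein promoter in Drosophila Schneider cells; compounds preincubated 1 hr, reporter read after 20 hr at ambient temperature.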
The depositor's hits bear a star; u = inconclusive; x = no result given; [ ] = dose if it differs, or a comment. Calls come from the whole dose curve; as a rule, active = well fitted curve in the direction sought with a large enough effect; inconclusive = small, poorly fitted or top-dose-only effect, or another doubt; inactive = no such curve, though single readings can be large; an effect the other way counts as inactive or inconclusive. % is set by controls: 0 for no effect and ±100 for the full control effect; potency is the fitted concentration of half-maximal effect.

SMILES	DT40 TDP1 CPT	Gal4-VP16 FLuc	DT40 TDP1 no CPT	TDP1 block	RORg inh
CCCN1CCC(=O)N([C@H](CSc2ccc(OC)cc2)Cc2ccccc2)CC1	u	3%	18µM*	2%	u
COc1ccccc1S(=O)(=O)N(C)C[C@H]1Oc2ncc(Br)cc2C(=O)N([C@H](C)CO)C[C@H]1C	-22%	x	u	x	x
COc1ccccc1N(CC(=O)NCCSCc1ccccc1)S(=O)(=O)c1ccc(C)cc1	9.2µM*	u	12µM*	x	-28%
CCc1ccccc1NC(=O)CSc1ncc2c(n1)-c1cc(Cl)ccc1N(Cc1ccccc1)S2(=O)=O	-24%	x	-15%	3%	x
O=C(NN1C(=O)C2C3C=CC([C@H]4CC34)[C@@H]2C1=O)c1ccc(Br)cc1 (some centres not stated)	-7%	-1%	-7%	6%	38%
COc1ccc(C(=O)NCC(c2cccs2)S(=O)(=O)c2ccc(C)cc2)cc1 (configuration not stated)	23µM*	x	15µM*	3%	x
CN1CCCC1CCNc1ccc2oc3ccccc3c(=O)c2c1 (configuration not stated)	u	u	u	x	8.9µM*
COc1ccc(NC(=O)Cc2c(C)n(C(=O)c3ccc(Cl)cc3)c3ccc(OC)cc23)cc1	-10%	-17%	-29%	5%	u
COCCCNC(=O)COc1ccc(S(=O)(=O)Nc2ccccc2)cc1	3%	-1%	-9%	1%	0%
NC1=C(Cl)C(=O)c2ccc(S(N)(=O)=O)cc2C1=O	0.41µM*	x	0.46µM*	x	x
CCOC(=O)c1c(NC(=O)C(C)Oc2ccccc2F)sc(C(C)=O)c1C (configuration not stated)	u	x	u	1%	x
Cc1ccc(C(=O)O)cc1NS(=O)(=O)c1ccc2ccccc2c1	7%	-2%	0%	x	0%
Cc1ccc[n+](CC(=O)Nc2c(Cl)cc(Cl)cc2Cl)c1	1%	2%	1%	-3%	13µM*
Cc1c(C(=O)OCC(=O)NC(C)c2ccccc2)oc2ccccc12 (configuration not stated)	-6%	u	5%	2%	-26%
O=C(CCCn1nnc2ccccc2c1=O)N[C@@H](Cc1ccccc1)C(=O)O	0%	5%	2%	6%	-1%
COc1ccc(NC(=O)C2CCC(CNS(=O)(=O)c3cccc4nsnc34)CC2)cc1OC (configuration not stated)	u	x	16µM*	1%	x
O=C(COC(=O)c1ccc[n+]([O-])c1)Nc1ccc([N+](=O)[O-])cc1C(F)(F)F	-26%	x	-25%	0%	x
COc1cccc(/C=C/C(=O)OCC(=O)NCc2ccco2)c1	-6%	11%	-14%	50µM*	7%
CCn1c(SCC(=O)c2ccccc2)nnc1-c1cccc(Cl)c1	u	x	u	-8%	x
COc1ccc(C2/C(=C(/O)c3ccc(S(=O)(=O)N4CCOCC4)cc3)C(=O)C(=O)N2CCN2CCOCC2)cc1 (configuration not stated)	6%	11%	5%	x	-1%
CC(NC(=O)c1cccc(S(=O)(=O)N2CCc3ccccc32)c1)c1ccco1 (configuration not stated)	u	x	18µM*	1%	x
O=C(O)c1ccccc1C(=O)NC1Cc2ccccc2C1	-8%	-15%	-7%	0%	-3%
CN(CCCC1CCCC1)C(=O)c1cc(COc2c(F)cccc2F)on1	14%	6%	7%	79µM*	6%
O=C(COC(=O)c1cccc(NS(=O)(=O)c2ccc(F)c(F)c2)c1)NC(=O)NC1CCCCC1	u	u	16µM*	6%	12%
Cc1ccc(NC(=O)C2CCN(c3nc(C)cc(C)n3)CC2)cc1	u	21%	u	0%	u
SMILES	DT40 TDP1 CPT	Gal4-VP16 FLuc	DT40 TDP1 no CPT	TDP1 block	RORg inh
CC(=O)c1cccc(NC(=O)C(C)Sc2nnc3ccccn23)c1 (configuration not stated)	-9%	x	-18%	x	x
COCC(=O)N(CCc1ccccc1)Cc1cc2cc(C)ccc2nc1Cl	-25%	1%	u	x	9%
N#C/C(=C(/O)COC(=O)c1ccc(Cl)c(S(=O)(=O)N2CCOCC2)c1)c1nc2ccccc2[nH]1	7%	7.1µM*	-8%	7%	3.5µM*
COc1ccc(CNC(=O)C(C)OC(=O)c2cccc(N(C)C)c2)cc1 (configuration not stated)	-18%	x	-19%	3%	x
COC(=O)c1ccc(Cn2c(=O)cc(C(F)(F)F)c3c(C)nn(C)c32)cc1	u	x	15µM*	1%	x
CCc1nc(N2CCN(Cc3ccc4c(c3)OCO4)CC2)c2oc3ccccc3c2n1	26µM*	-29%	26µM*	8%	13µM*
COCCN(C(=O)COC(=O)c1cccc2ccccc12)c1c(N)n(Cc2ccccc2)c(=O)[nH]c1=O	-25%	x	8%	1%	x
O=C(CCNC(=O)c1ccc(Br)cc1)Nc1cccc(S(=O)(=O)N2CCCCCC2)c1	13µM*	x	u	2%	x
COc1ccc(-n2nc(C(=O)NCc3ccco3)c3c4ccccc4n(C)c3c2=O)cc1Cl	u	x	10µM*	-1%	8%[0.365 µM]
COc1ccc(Nc2nc(OC)nc(N3CCOCC3)n2)cc1	3%	21%	6%	6%	13%
CCC(=O)N(C)C[C@@H]1Oc2cc(Br)ccc2S(=O)(=O)N([C@@H](C)CO)C[C@@H]1C	3%	x	-4%	x	x
Cc1ccccc1[C@@H](OCCN(C)C)c1ccccc1	x	-1%[17 µM]	x	6%[56.1 µM]	-16%[16.9 µM]
Fc1ccccc1Cn1c2[n+](c3ccc(C(F)(F)F)cc31)CCCCC2	u	-14%	u	3%	42%
COc1ccccc1NC(=O)CN1C(=O)c2cccc3cccc1c23	u	x	18µM*	-2%	x
COCCCNC(=O)c1oc2ccc(S(=O)(=O)N(C)C3CCCCC3)cc2c1C	u	-3%	u	3%	-3%
O=C(Cn1ncc2c3ccccc3n(Cc3ccccc3F)c2c1=O)NCc1ccccc1Cl	21µM*	x	18µM*	0%	x
CN(Cc1cn(C)c2ccccc12)C(=S)Nc1cc(F)cc(F)c1	-25%	0%	u	-3%	-25%
